This note sets out measurements from PubChem BioAssay (NCATS).

“And” between values parts separate entries of the source, which are not always exact repeats. Equal entries are not always repeated. Inconclusive results are not listed. The source made the active and inactive calls. Unless noted, calls follow the shape of the dose curve; as a rule, active = well fitted cell-killing curve with a large enough effect; inconclusive = small, poorly fitted or top-dose-only effect; inactive = flat fitted curve, though single readings scatter.

Assay [1] in a line: Cell Viability - LYMP2-006 (AID 978). Also: % is scaled to controls: 0 for no effect and ±100 for the full control effect; nearly all actives have a fitted effect of over 60% in size. The gist of the method:
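Human lymphoblastoid cells (LYMP2-006), 2500/well in complete medium, were treated with compound for 24 hr at 37 C. Cellular ATP was read by CellTiter-Glo luminescence after 30 min, and AC50 values came from Hill-equation fits of concentration-response data.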

Assay [2] in a line: Cell Viability - LYMP2-007 (AID 979).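 Also: cells exposed to compound for 24 h before reading; 0% = DMSO only and the negative end = 92 µM tetraoctylammonium bromide; nearly all actives have a fitted effect of over 60% in size.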 Put shortly: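 Human lymphoblastoid LYMP2-007 cells (2500/well) preincubated 5 h at 37 C, then treated 24 h at 37 C in complete medium. Viability by CellTiter-Glo ATP luminescence after 30 min at room temperature; AC50 from Hill fits.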
The nature of assay [3]: Cell Viability - LYMP2-008 (AID 980). Also: % is scaled to controls: 0 for no effect and ±100 for the full control effect; nearly all actives have a fitted effect of over 60% in size. The gist of the method:
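LYMP2-008 lymphoblastoid cells (2500/well) plated 5 h, then treated 24 h at 37 C in complete medium. Viability read as intracellular ATP by CellTiter-Glo luminescence after 30 min at room temperature; AC50 from Hill fits.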

A short description of assay [4]: Cell Viability - LYMP2-010 (AID 981). Also: % is scaled to controls: 0 for no effect and ±100 for the full control effect; nearly all actives have a fitted effect of over 55% in size. The gist of the method:
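Human lymphoblastoid LYMP2-010 cells (2500/well) treated 24 h at 37 C in complete medium; viability read as intracellular ATP by CellTiter-Glo luminescence. AC50 from Hill fits of concentration-response data; tetraoctylammonium bromide positive control.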

A short description of assay [5]: Cell Viability - LYMP2-012 (AID 982).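 Also: cellular ATP by luciferase luminescence where a drop means cytotoxicity; cells exposed to compound for one day before reading; 0% = DMSO only and full loss = 92 µM tetraoctylammonium bromide; nearly all actives have a fitted effect of over 55% in size.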
Assay [6] can be described thus: Cell Viability - LYMP2-014 (AID 983).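 Also: plate controls were DMSO only for no effect and 92 µM tetraoctylammonium bromide for full effect; nearly all actives have a fitted effect of over 50% in size.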 The gist of the method:
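LYMP2-014 human lymphoblastoid cells, 2500/well, treated 24 h at 37 C in complete medium; viability by CellTiter-Glo ATP luminescence after 30 min at room temperature. AC50 from Hill fits of qHTS concentration-response; tetraoctylammonium bromide positive control.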

The nature of assay [7]: Cell Viability - LYMP2-016 (AID 984). Also: % is scaled to controls: 0 for no effect and ±100 for the full control effect; nearly all actives have a fitted effect of over 55% in size. Put shortly:
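Human lymphoblastoid LYMP2-016 cells, 2500 per well, treated with compounds for 24 h at 37 C. Viability read as intracellular ATP by CellTiter-Glo luminescence after 30 min at room temperature; AC50 from Hill fits of concentration-response.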

Assay [8] is described as follows: Cell Viability - LYMP2-020 (AID 986).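 Also: plate controls were DMSO only for no effect and tetraoctylammonium bromide at 92 µM for full effect; nearly all actives have a fitted effect of over 55% in size.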 The gist of the method:
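Human lymphoblastoid LYMP2-020 cells (2500/well) preincubated 5 h at 37 C, then treated 24 h at 37 C. Viability measured as intracellular ATP by CellTiter-Glo luminescence after 30 min at room temperature; AC50 from Hill fits.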

A short description of assay [9]: Cell Viability - LYMP2-022 (AID 987). The gist of the method: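 LYMP2-022 lymphoblastoid cells (2500/well, complete medium) were treated with compounds for 24 hours at 37 C; intracellular ATP was then read by CellTiter-Glo luminescence after 30 min at room temperature. AC50 values were derived from Hill-equation fits.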
The nature of assay [10]: Cell Viability - LYMP2-024 (AID 988).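 Also: plate controls were DMSO only for no effect and 92 µM tetraoctylammonium bromide for full effect; nearly all actives have a fitted effect of over 60% in size.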 The gist of the method: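 Human lymphoblastoid LYMP2-024 cells (2500/well) rested 5 hr, then treated with compound for 24 hr at 37 C in complete medium. Viability was measured as intracellular ATP by CellTiter-Glo luminescence. AC50 values came from Hill-equation fits.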
The nature of assay [11]: Cell Viability - LYMP2-026 (AID 989). Also: % is scaled to controls: 0 for no effect and ±100 for the full control effect; nearly all actives have a fitted effect of over 50% in size. Put shortly: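 Human lymphoblastoid LYMP2-026 cells, 2500/well, exposed to compound 24 h at 37 C in complete medium. Viability as intracellular ATP by CellTiter-Glo luminescence; AC50 from Hill fits of qHTS concentration-response.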
The nature of assay [12]: Cell Viability - LYMP1-002 - Assay at 24 hr (AID 993). Also: % is scaled to controls: 0 for no effect and ±100 for the full control effect. The gist of the method: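 Human lymphoblastoid LYMP1-002 cells (2500/well) treated 24 h at 37 °C; viability as intracellular ATP by CellTiter-Glo luminescence. Tetraoctylammonium bromide as positive control; AC50 from Hill-equation fits of qHTS concentration-response.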
The nature of assay [13]: Cell Viability - LYMP1-002 - Assay at 40 hr (AID 994). Put shortly: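 LYMP1-002 human lymphoblastoid cells (2500/well, complete medium) were treated with compounds for 40 hr at 37 C. Intracellular ATP was measured by CellTiter-Glo luminescence, and AC50 values came from Hill-equation fits of concentration-response data; tetraoctylammonium bromide was the positive control.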

The nature of assay [14]: Cell Viability - LYMP2-018 (AID 985).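 Also: compound exposure lasted 24 hr at 37 °C; plate controls were DMSO only for no effect and tetraoctylammonium bromide at 92 µM for full effect; nearly all actives have a fitted effect of over 50% in size.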 The gist of the method: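 Human lymphoblastoid LYMP2-018 cells, 2500/well, settled 5 hr at 37 C then exposed to compound 24 hr at 37 C; intracellular ATP measured by CellTiter-Glo luminescence. AC50 from Hill-equation concentration-response fits.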
A short description of assay [15]: qHTS Assay for Lipid Storage Modulators (AID 1519; calls by dose curve; as to activity change, negative = inhibition: % is scaled to controls: 0 for no effect and ±100 for the full control effect). To be noted: Drosophila S3 cells, BODIPY lipid droplet/cell ratio, laser cytometry, cells loaded with oleic acid. Put shortly:
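Cells seeded at 5,000 per well were treated with compounds over a concentration series and loaded with oleic acid (400 uM, as added). Lipid droplet fluorescence (488 nm excitation, 500-530 nm channel) was read by laser-scanning cytometry and normalized to 20 uM Triacsin C.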
(In general: qHTS replaces the single test concentration by a dilution series.)

[16] abbreviates: measured here: cell count channel max response.
[17] abbreviates: measured here: lipid channel max response.

In the case of `C=C[C@H]1CN2CC[C@H]1C[C@@H]2[C@@H](O)c1ccnc2ccc(OC)cc12`, the call in [1], in [2], in assay [3], in assay [4], in [5] and in assay [6] was inactive. The result in [7], in assay [9], in assay [11] and in assay [12] was inactive. Besides, the Potency entry in [8], in assay [10] and in [13] was “inactive” each time.

`CCCN(CCC)S(=O)(=O)c1ccc(C(=O)O)cc1`: the molecule was classed as inactive in assay [1], in [2], in assay [3], in assay [4], in assay [5] and in [6]. Further, the call in assay [7], in assay [9], in assay [11] and in [12] was inactive. Moreover, the Potency entry in assay [14], in assay [8], in [10] and in [13] was “inactive” each time. In addition, the activity change, negative = inhibition in assay [15] (at 25.7 µM (top of the series)) is -2.1% (inactive); in [15] (at 57.5 µM (top of the series)), 1.2% (inactive). The max response in assay [15] (setting [16]) was 0.958% and 6.83%; in assay [15] (setting [17]), 0.939% and 10.4%.

Take `O=C(CCCN1CC=C(n2c(=O)[nH]c3ccccc32)CC1)c1ccc(F)cc1`: the activity change, negative = inhibition in [15] (at 25.7 µM (top of the series)) was 1.32% (inactive); in assay [15] (at 57.5 µM (top of the series)), 14.6% (inactive). Also, the max response in [15] (setting [16]) was -13.4% and 7.49%; in assay [15] (setting [17]), -9.23% and 27.6%.

For `CCN(CC)CCNC(=O)c1cc(Br)c(N)cc1OC`, the activity change, negative = inhibition in assay [15] (at 25.7 µM (top of the series)) is -3.04% (inactive); in assay [15] (at 57.5 µM (top of the series)), 5.14% (inactive). For the same molecule, the max response was -6.94% and 12.8% in [15] (setting [16]); -8.36% and 21.9% in [15] (setting [17]).

With `CCN(CC)CCNC(=O)COc1ccc(OC)cc1`, the values for the activity change, negative = inhibition in assay [15] (at 25.7 µM (top of the series)) and in assay [15] (at 57.5 µM (top of the series)) were -2.56% (inactive) and 3.31% (inactive), respectively. Besides, the max response is 7.9% and 27.2% in assay [15] (setting [16]); 4.41% and 33.1% in [15] (setting [17]).

For the molecule `COc1cc([C@H]2Oc3cc([C@H]4Oc5cc(O)cc(O)c5C(=O)[C@@H]4O)ccc3O[C@@H]2CO)ccc1O`, the outcome in assay [1], in assay [2], in assay [3], in [4], in [5] and in [6] was inactive. Also, the result in [7], in assay [9], in [11] and in assay [12] was inactive. The Potency result in assay [14], in assay [8], in [10] and in [13] was “inactive” throughout.

On to `CNCCc1ccccn1`, for which the activity change, negative = inhibition in assay [15] (at 25.7 µM (top of the series)) was -0.261% (inactive); in [15] (at 57.5 µM (top of the series)) it was 1.62% (inactive). For the same molecule, the max response in [15] (setting [16]) is 0.592% and 17.8%; in [15] (setting [17]), 1.76% and 22.8%.

Regarding `NCCNc1cccc2ccccc12`, the molecule was classed as inactive in assay [1], in [2], in assay [3], in assay [4], in [5] and in [6]. Further, the result in assay [7], in assay [11] and in assay [12] was inactive. The Potency entry in assay [14], in assay [10] and in [13] was “inactive” each time.
